This is an account of results in publication PMC5540273 (PLoS ONE, 2017).

Common to all, as to conditions: concentration: 1 μM, replicates: in singlicate; n = 1
Assay [1] has as its system T1, IKK-alpha.
T1 construct: gene CHUK

The subject of assay [2] is T2, IKK-beta.
T2 construct: gene IKBKB

Assay [3] concerns T3, IKK-epsilon.
T3 construct: gene IKBKE

Assay [4] concerns INSRR.
In assay [5] the test system is INSR.
The subject of assay [6] is IRAK1.
Assay [7] has as its system IRAK3.
For assay [8], the system named is IRAK4.
Assay [9] has as its system ITK.
Assay [10] relates to JAK1(JH1domain-catalytic).
Assay [11] concerns JAK1(JH2domain-pseudokinase).
The test system of assay [12] is JAK2(JH1domain-catalytic).
Assay [13] has as its system JAK3(JH1domain-catalytic).
In assay [14] the test system is T4, JNK1.
T4 construct: gene MAPK8

Assay [15] has as its system T5, JNK2.
T5 construct: gene MAPK9

Assay [16] has as its system T6, JNK3.
T6 construct: gene MAPK10

The test system of assay [17] is KIT-autoinhibited.
In assay [18] the test system is KIT.
Assay [19] has as its system LATS1.
Assay [20] deals with LATS2.
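Also: KINOMEscan kinase panel screen.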

`C[C@@H]1CC[C@@H](C(=O)Nc2ccccc2)CN1c1cc(-c2ccc3c(N)n[nH]c3c2)nc(N)n1` [GSK2286062]: the “%Inh” value in [1] worked out at 0%; in assay [2], 0%; in assay [3], 25%; in assay [4] it was 0%; in assay [5], 25%; in assay [6], 0%. Also, the “%Inh” value in [7] amounted to 0%; in assay [8], 0%; in assay [9], 1%; in assay [10], 2%; in assay [11] it was 2%; in assay [12], 0%. For the same compound, the “%Inh” value in assay [13] is recorded as 0%; in [14], 0%; in assay [15], 13%; in assay [16] it was 1%; in assay [17], 0%; in assay [18] it was 18%. In addition, the “%Inh” value in [19] is recorded as 0%; in assay [20] it was 2%.

Consider `Cl.c1ccc(-c2ccc3c(Nc4ccc5[nH]ncc5c4)ccnc3c2)nc1` [GW440137], for which the “%Inh” value came out at 10% in [1]; 15% in assay [2]; 17% in assay [3]; 0% in assay [4]; 15% in assay [5]; 18% in [6]. In addition, the “%Inh” value was determined as 26% in [7]; 12% in assay [8]; 7% in [9]; 26% in [10]; 0% in assay [11]; 36% in assay [12]. Moreover, the “%Inh” value stood at 0% in assay [13]; 9% in assay [14]; 27% in assay [15]; 15% in assay [16]; 0% in [17]; 94.4% in assay [18]. Besides, the “%Inh” value in assay [19] is on record as 0%; in assay [20], 3%.

For the compound `Nc1ncc(-c2cccnc2)c2scc(-c3ccc4c(c3)CCN4C(=O)Cc3ccccc3)c12` [GSK683281], the “%Inh” value in assay [1] came out at 0%; in assay [2] it was 11%; in [3] it was 46%; in assay [4] it was 0%; in assay [5] it was 0%; in assay [6] it was 10%. Also, the “%Inh” value in assay [7] was found to be 17%; in [8], 5%; in assay [9], 18%; in assay [10], 19%; in assay [11], 1%; in assay [12], 14%. The “%Inh” value in [13] turned out to be 0%; in assay [14], 22%; in assay [15] it was 37%; in assay [16], 9%; in [17] it was 7%; in [18], 98.5%. The results for the “%Inh” value in assay [19] and in assay [20] were 0% and 19%, respectively.

For `COc1ccc(Nc2nccc(N3CCC(NC(=O)Nc4cccc(OC)c4)C3)n2)cc1` (centres unmarked) [GSK1379742], the “%Inh” value in [1] worked out at 24%; in assay [2], 19%; in assay [3], 0%; in assay [4] it was 0%; in assay [5], 0%; in [6], 0%. For the same compound, the “%Inh” value was 15% in [7]; 6% in assay [8]; 11% in assay [9]; 12% in assay [10]; 0% in [11]; 26% in assay [12]. Moreover, the “%Inh” value in assay [13] was 0%; in assay [14] it was 14%; in assay [15], 13%; in [16], 0%; in assay [17] it was 31%; in assay [18] it was 49%. Besides, the “%Inh” value in [19] and in assay [20] was 0% throughout.
